The results in this text go back to PubChem BioAssay AID492999 (Johns Hopkins Ion Channel Center, 2010).

Out of some 1,700 compounds screened, about 1,100 (65%) were called active.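 How the source made its calls: active means duplicate-averaged calcium response above the buffer-only control mean plus 5 SD of those controls; inactive means the rest.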 The set was probably picked from earlier hits. Only a sample is shown.

The nature of the assay: enhanced carbachol calcium response, M3R/RGS4 cells, RGS4 inhibitor project, cell-based, validation screen, HEK293 M3R/RGS4, calcium flux (AID 492999).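 On calcium response: integrated fluorescence ratio F max minus min over baseline F0; higher response in RGS4-induced cells means RGS4 inhibition.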 Conditions: HEK293 M3R/RGS4, carbachol calcium Fluo-4 fluorescence, at 10 µM, carbachol added at its EC20; hits give high values, 0 = buffer wells, 100 = carbachol control. In general terms: Calcium assays in cells follow changes in intracellular calcium, usually with a dye or a luminescent sensor.
Regarding `O=C(/C=C/c1ccc(Cl)c([N+](=O)[O-])c1)c1cccnc1`, the calcium response is 9% (active).

Take `COc1ccc(NCc2nnc(SCc3ccccc3)n2-c2ccc(OC)cc2)cc1`: the calcium response entry is “inactive”.

With `O=C1Nc2ccc(Br)cc2/C1=N/N=C/C1=C(N2CCOCC2)C(=C\c2ccccc2)/CC1`, the calcium response was 18.5% (active).

Take `COC(=O)Cn1cc(/C=C/[N+](=O)[O-])c2ccccc21`: the calcium response is 33.5% (active).

With `Cc1cc(-c2n[nH]c(=S)n2/N=C/C(Br)=C/c2ccccc2)n[nH]1`, the calcium response is 18% (active).

With `C#CCOc1ccc(/C=C2/C(=O)NN(c3ccccc3)C2=O)cc1OC`, the calcium response was 9% (active).

`CC(=O)Nc1ccc(S(=O)(=O)Nc2nc(-c3ccc(C(C)(C)C)cc3)cs2)cc1`: the calcium response is 19.5% (active).

In the case of `Cc1ccc(Nc2nc(N)nc(CN3CCN(Cc4ccccc4)CC3)n2)cc1Cl`, the calcium response result is “inactive”.

Turning to `Cc1c(NC(=O)c2coc(=O)c(Br)c2)c(=O)n(-c2ccccc2)n1C`, the calcium response is 24.5% (active).

`Cc1cc(C)nc(S/C=C/C(=O)c2ccccc2)n1`: the calcium response is 19.5% (active).

Take `C=C(C)C(=O)O[C@H]1C/C(C)=C\C(=O)/C=C(\C)[C@H](O)[C@@H]2OC(=O)C(=C)[C@@H]21`: the calcium response is 26.5% (active).

`O=C1NC(c2ccc(-c3ccccc3[N+](=O)[O-])o2)C(C(=O)c2ccc(Cl)cc2)C(O)(C(F)(F)F)N1` (centres undefined): the calcium response is 18.5% (active).

Regarding `COc1ccccc1C1C(C#N)=C(N)Oc2c1c(-c1ccccc1)nn2-c1ccccc1` (centres undefined), the calcium response was 34.5% (active).

As to `Cc1ccc(/C=C2\CCn3c2nc2cc(C(=O)O)ccc2c3=O)c(C)c1`, the calcium response was 52% (active).

In the case of `Brc1ccc(-c2csc(N/N=C/c3cccnc3)n2)cc1`, the calcium response is 7.5% (active).

Regarding `CCc1nnc(NS(=O)(=O)c2ccc(N=Cc3c(C)[nH]n(-c4ccc(C)cc4)c3=O)cc2)s1`, the calcium response entry was “inactive”.

For the compound `O=C(CCN1CCc2ccccc2C(O)(c2ccccc2)C1)c1ccc2c(c1)OCCO2` (centres undefined), the calcium response was 100% (active).

For the compound `CC(C)c1nc(SCC(=O)Nc2cccc(C(=O)O)c2)c2c3c(sc2n1)CCCC3`, the calcium response is 27.5% (active).

Take `O=C(Nc1ccccc1)OCc1cc(-c2ccc(Cl)cc2)on1`: the calcium response entry was “inactive”.

Turning to `Cc1ccc(SC(CC(=O)c2ccc(C(C)(C)C)cc2)C(=O)O)cc1` (centres undefined), the calcium response result is “inactive”.

As to `Cc1ccc(S/C(=N\S(=O)(=O)c2ccc(Cl)cc2)c2ccccc2)cc1`, the calcium response result is “inactive”.

In the case of `COc1cc(/C=C2/C(=O)NN(c3cccc(Cl)c3)C2=O)cc(Br)c1O`, the calcium response was 30.5% (active).

On to `CC(C)Cc1nc(Nc2ccc(S(=O)(=O)N3CCCC3)cc2)c2nnn(Cc3ccccc3)c2n1`, for which the calcium response entry was “inactive”.

For the compound `CCOC(=O)C1=NN(c2ccc(Cl)cc2)/C(=C/C2=NCCc3cc(OC)c(OC)cc32)S1`, the calcium response was 10.5% (active).

Regarding `CCC(c1nnnn1Cc1ccco1)N(Cc1cc2cc(OC)ccc2[nH]c1=O)C1CCCCC1` (centres undefined), the calcium response result was “inactive”.

For the compound `Cc1nn(C(C)C(=O)N2CCOCC2)c(=O)c2nn(-c3ccccc3)c(C)c12` (centres undefined), the calcium response entry was “inactive”.

Regarding `COc1ccc(/C(O)=C2/C(=O)C(=O)N(c3nc(C)c(C)s3)C2c2ccco2)cc1` (centres undefined), the calcium response result was “inactive”.

Consider `Cc1nc(-c2ccccc2)sc1C(=O)/C=C/c1ccccc1`, for which the calcium response was 10% (active).

Turning to `Cc1ccsc1/C=N/n1c(=S)[nH]nc(C)c1=O`, the calcium response was 22.5% (active).

On to `Oc1ccc(/C=N/Nc2ccc(C(F)(F)F)cn2)cc1O`, for which the calcium response is 16.5% (active).

Turning to `COc1cc(Br)cc(/C=N/c2ncn[nH]2)c1O`, the calcium response is 8% (active).

Turning to `O=[N+]([O-])c1c(NCCO)cc(Sc2nc3ccccc3s2)c2nonc12`, the calcium response entry was “inactive”.

In the case of `CNc1nc(Nc2ccc(C)c(Cl)c2)nc(N)c1[N+](=O)[O-]`, the calcium response is 6% (active).

On to `O=C(Nc1ccc(Cl)cc1)OCc1cc(-c2ccccc2)on1`, for which the calcium response result was “inactive”.

As to `C=CCOc1ccc(/C=C2/C(=O)ON=C2C)cc1OCC`, the calcium response is 14.5% (active).

In the case of `CCn1c(O)c(N=NC2=NC(=O)CS2)c2cc(C)ccc21`, the calcium response entry is “inactive”.

In the case of `Cc1ccc(NC(=O)c2c(NC(=O)CCC(=O)O)sc3c2CCCCC3)cc1`, the calcium response entry was “inactive”.

On to `Cn1c(-c2ccco2)nc2cc3ccccc3cc21`, for which the calcium response entry was “inactive”.

`O=C(O)c1ccc2c(c1)C(=O)N(c1ccc(/C=C/C(=O)c3ccccc3)cc1)C2=O`: the calcium response is 93% (active).

As for `COC(=O)C1CCN(C(=O)c2cc(=O)[nH]c3ccccc23)CC1`, the calcium response result is “inactive”.

`O=C(COC(=O)c1cccc(Br)c1)Nc1cccc2c1C(=O)c1ccccc1C2=O`: the calcium response entry is “inactive”.

Take `CCOC(=O)[C@@H]1[C@H]2COc3ccc(Br)cc3[C@H]2N2C(=O)N(c3ccc(Cl)cc3)C(=O)[C@@]12C`: the calcium response entry was “inactive”.

In the case of `CCCCOC(=O)CNc1nnc(SCC(=O)OCC)[nH]c1=O`, the calcium response is 63.5% (active).

As for `Oc1ccc(-c2[nH]ncc2-c2nc3ccccc3s2)c(O)c1`, the calcium response is 12% (active).

Take `Nc1cccc(-c2cc(-c3ccccc3)nc(-c3cccc(N)c3)n2)c1`: the calcium response is 13.5% (active).

`O=C(/C=C/Sc1ncn[nH]1)c1ccc(Cl)cc1`: the calcium response was 45.5% (active).

Consider `Cc1nc(Nc2ccc(S(=O)(=O)N3CCCC3)cc2)c2nnn(Cc3ccccc3)c2n1`, for which the calcium response result is “inactive”.

On to `Cc1ccc(C)c(Cn2nnc3c(=O)[nH]c(C(=O)Nc4ccc(F)cc4)nc32)c1`, for which the calcium response is 56.5% (active).

`O=S(=O)(Nc1nccs1)c1ccc2c(c1)OCCO2`: the calcium response result is “inactive”.

In the case of `O=C(NCCCc1ccccc1)C1CCC(CNc2c(N3CCCCC3)c(=O)c2=O)CC1` (centres undefined), the calcium response result was “inactive”.

As for `COc1cc2c(cc1O)C(SC)=NC(C)(C)C2`, the calcium response is 26.5% (active).

With `O=C(O)c1ccc2c(=O)n3c(nc2c1)/C(=C/c1ccc(Cl)c([N+](=O)[O-])c1)CC3`, the calcium response result is “inactive”.

Take `COc1ccc(S(=O)(=O)Nc2ccc(O)c(Sc3nc4ccccc4s3)c2)cc1`: the calcium response was 23% (active).

Consider `CCOc1ccc(/C=N/NC(=O)CSc2ccccn2)cc1O`, for which the calcium response entry is “inactive”.

On to `COc1ccc(-c2csc(Nc3ccc(O)cc3)n2)cc1`, for which the calcium response is 10% (active).

As for `CCCCC1S/C(=N/N=C/c2cccs2)NC1=O` (centres undefined), the calcium response is 18% (active).

Take `O=C1c2ccccc2NC(c2ccc(-c3cccc(Cl)c3)o2)N1O` (centres undefined): the calcium response was 24.5% (active).

`Cc1nn2c(=O)cc(COC(=O)c3ccc(NC(=O)C(C)(C)C)cc3)nc2s1`: the calcium response entry was “inactive”.

For `O=[N+]([O-])/C=C/c1ccc2c(ccn2Cc2ccccc2)c1`, the calcium response was 56.5% (active).

Consider `c1ccc(C[C@H]2CNCCN2CCC23CC4CC(CC(C4)C2)C3)cc1`, for which the calcium response was 26.5% (active).

For `CNCC(O)c1ccc(O)c(O)c1` (centres undefined), the calcium response was 21.5% (active).

As to `Nc1ccccc1SC(C[N+](=O)[O-])c1ccccc1` (centres undefined), the calcium response was 38.5% (active).

Turning to `O=C(O)C(c1ccccc1)N1C(=O)/C(=C\c2ccc(-c3cccc(Cl)c3)o2)SC1=S` (centres undefined), the calcium response was 13.5% (active).

On to `C#CCOc1ccc(/C=C2/C(=O)ON=C2C)cc1OCC`, for which the calcium response is 16% (active).

Consider `CCOc1ccc(NC(=O)C/C(C)=N/NC(=O)Cc2cccs2)cc1`, for which the calcium response entry was “inactive”.

On to `COc1ccc(C(C[N+](=O)[O-])n2nc(C)cc2C)cc1` (centres undefined), for which the calcium response was 10% (active).

As to `Cc1ccc(Sc2cc(N3CCOCC3)nc(-c3ccccc3)n2)cc1`, the calcium response is 28% (active).

`CCc1ccc(C2C(C#N)=C(N)N(N3CCOCC3)C3=C2C(=O)CC(C)(C)C3)s1` (centres undefined): the calcium response result was “inactive”.

As to `C=CCSc1nc2c(c(=O)[nH]1)C(C(C)C)C(C#N)=C(N)O2` (centres undefined), the calcium response was 26% (active).

In the case of `CS(=O)(=O)N(CC(O)Cn1c2ccccc2c2ccccc21)c1cccc2ccccc12` (centres undefined), the calcium response was 14.5% (active).

For the compound `COCCCNC(=S)N(CCN(C)C)Cc1cc2cc3c(cc2[nH]c1=O)OCCO3`, the calcium response entry is “inactive”.

`O=C(/C=C/c1ccc(Cl)c([N+](=O)[O-])c1)c1ccc(O)cc1`: the calcium response was 22% (active).

On to `COc1ccc(/C=C/C(=O)c2ccc(OC)cc2O)cc1`, for which the calcium response result is “inactive”.

Regarding `COc1cc(/C=C2/SC(=S)N(Cc3ccccc3)C2=O)cc(OC)c1O`, the calcium response entry is “inactive”.

Regarding `C[C@H](NC(=O)c1nc[nH]c1C(=O)NCC(=O)OC(C)(C)C)c1ccccc1`, the calcium response is 13% (active).

Take `C1=C(N2CCOCC2)/C(=C/c2nc3ccccc3[nH]2)CC1`: the calcium response is 49% (active).

As to `COc1ccc(OC)c(S(=O)(=O)N2CCCC(C(=O)N3CCC(C(N)=O)CC3)C2)c1` (centres undefined), the calcium response entry is “inactive”.

On to `CCc1ccc2oc(-c3ccc(N)cc3)nc2c1`, for which the calcium response is 17% (active).

Turning to `CCOC(=O)C1CCN(C(c2cc3cc(C)cc(C)c3[nH]c2=O)c2nnnn2C2CCCCC2)CC1` (centres undefined), the calcium response is 18% (active).
